Compounds with a hit are over-represented: about 21% of the library has one in this group of screens.
TDP1 cell CPT: DT40-hTDP1 cell growth loss with CPT; chicken DT40 Tdp1-/-;hTDP1 cells + 20 nM CPT, ATP luminescence, 48 h; Potency, µM (doses to about 46.2 µM), for the others: at the top dose activity change, negative = growth inhibition, hits mostly inhibitors; actives 12% (n = 420,000); note: potency is the fitted concentration of half-maximal effect; % is set by controls: 0 for no effect and ±100 for the full control effect; nearly all actives have a fitted effect of over 55% in size
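Cell growth measured by CellTiter-Glo luminescence after a minimum 48 h, 37 C compound exposure with 20 nM CPT in Tdp1-knockout DT40 cells stably expressing hTDP1, seeded 400/well; qHTS titration format.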
DT40 TDP1 no CPT: qHTS for Inhibitors of human tyrosyl-DNA phosphodiesterase 1 (TDP1): qHTS in cells in absence of CPT | AID 686978, 2013 | DT40 Tdp1-/- hTDP1 cells, no CPT, ATP luminescence, 48 h | actives 15% (n = 420,000) | Potency, µM (series often up to 46.2 µM), without a hit: at the top dose activity change, negative = growth inhibition, usual class: inhibitors; note: potency is the fitted concentration of half-maximal effect; % is set by controls: 0 for no effect and ±100 for the full control effect; nearly all actives have a fitted effect of over 55% in size
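DT40 Tdp1-/-;hTDP1 cells, no CPT (DMSO vehicle only), 400 cells/well; compounds pin-transferred; ≥48 hr, 37 °C; CellTiter-Glo 30 min RT dark, luminescence read.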
IL1B secr inh: blocks inflammasome-driven IL-1 beta release; activity change, % at 57.5 µM; actives 4.7% (n = 360,000); THP-1 LPS/ATP IL-1B secretion, AlphaLISA, 16 h; hits give low values; in the data active = activity change below about -50%; inconclusive = mostly about -30% to -49%; note: % is set by controls: 0 for no effect and ±100 for the full control effect
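THP-1 cells pretreated 1 hr with compounds (up to 57.5 uM final), then stimulated with LPS (250 ng/mL final) plus ATP (1.25 mM final); secreted IL-1B measured by AlphaLISA after 16 hr, decreased signal indicating inhibition.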
DRD3 agonist: activates the human D3 dopamine receptor. AID 652048. max activation, %. actives 0.58% (n = 410,000). D3R DiscoveRx beta-arrestin cells, luminescence, 90 min; in the data active = max activation above about 30%; note: 0% is about no effect
Target sequence (P35462 whole entry, looked up): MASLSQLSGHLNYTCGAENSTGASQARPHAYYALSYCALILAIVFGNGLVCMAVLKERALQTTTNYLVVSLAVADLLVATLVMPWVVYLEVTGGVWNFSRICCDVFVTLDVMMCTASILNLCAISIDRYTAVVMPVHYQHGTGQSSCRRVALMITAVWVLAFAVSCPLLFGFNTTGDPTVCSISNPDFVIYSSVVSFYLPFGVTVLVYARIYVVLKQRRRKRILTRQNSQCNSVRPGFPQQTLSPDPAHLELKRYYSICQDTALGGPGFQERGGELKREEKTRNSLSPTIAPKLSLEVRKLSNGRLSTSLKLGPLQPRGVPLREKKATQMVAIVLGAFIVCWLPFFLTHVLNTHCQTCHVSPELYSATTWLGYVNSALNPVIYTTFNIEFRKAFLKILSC
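Cells at 1500/well, incubated overnight, then treated with pinned compounds (dopamine as control) for 90 min at 37 degrees C. DiscoveRx reagent added for 30 - 60 minutes at room temperature; luminescence read.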
ClpP mod: qHTS Assay for Activators of ClpP; ATP-dependent Clp protease proteolytic subunit (Bacillus subtilis (strain 168)), P80244; purified B. subtilis ClpP, FRET peptide cleavage, 20 min; Potency, µM (highest dose often 57.5 µM), without a hit: at the top dose activity change, negative = active; actives 1.9% (n = 340,000); AID 651965, 2013; active = well fitted falling curve with a large enough effect; inconclusive = small, poorly fitted or top-dose-only effect; inactive = no such curve, though single readings can be large or run the other way; note: potency is the fitted concentration of half-maximal effect; the source files actives as falling curves though it sought activators and does not explain the sign; nearly all actives have a fitted effect of over 65% in size
Target sequence (P80244 whole entry, looked up): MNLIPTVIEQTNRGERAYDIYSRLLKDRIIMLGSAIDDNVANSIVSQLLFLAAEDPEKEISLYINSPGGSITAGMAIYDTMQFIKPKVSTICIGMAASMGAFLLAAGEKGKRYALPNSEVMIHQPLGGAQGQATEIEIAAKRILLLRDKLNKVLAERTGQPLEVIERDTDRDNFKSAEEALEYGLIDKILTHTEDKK
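FRET quenching reversal measured ClpP activation: 10 microg/mL B. subtilis ClpP at pH 8 with the FRET-FV decapeptide, read at 430 nm after 320 nm excitation. The 20-min minus 0-min signal was scaled between DMSO/no-enzyme wells and ADEP (5.8 microM final).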
D3 antag: D3 dopamine receptor (human) antagonism | P35462 | max response, negative = inhibition, % | AID 652054 | D3R cells, DiscoveRx beta-arrestin luminescence, antagonist mode; hits give low values | actives 2.5% (n = 360,000); in the data active = max response below about -50%; inconclusive = no clear call, values can overlap the other calls; note: % is set by controls: 0 for no effect and ±100 for the full control effect
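Cells expressing the human receptor were seeded at 1500 cells/well, incubated overnight at 37 degrees C in 5% CO2, then exposed to library compounds with dopamine controls for 90 minutes at 37 degrees C before luminescent detection.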
The depositor's hits bear a star; [ ] = another dose, or the depositor's remark. Unless noted, calls come from the whole dose curve; as a rule, active = well fitted inhibition curve with a large enough effect; inconclusive = small, poorly fitted or top-dose-only effect; inactive = flat fitted curve, though single readings scatter.

How did CCOc1ccc(C(=O)c2ccccc2C(=O)O)cc1OCC do in these assays?
TDP1 cell CPT: -0.3%; DT40 TDP1 no CPT: -0.3%; IL1B secr inh: 16.6; DRD3 agonist: 8.3; D3 antag: -9.4

Results for N#C/C(=C\c1ccc(O)c(O)c1)C(=O)NCCCCc1ccccc1 ?
TDP1 cell CPT: 6.68µM*; DT40 TDP1 no CPT: 8.41µM*

What do the screens show for `CSCCC(NC(=O)c1ccccc1Cl)C(=O)NC1CCN(Cc2ccccc2)CC1` (centres undefined)?
TDP1 cell CPT: -10.3%; DT40 TDP1 no CPT: -10.7%; IL1B secr inh: -4.0; DRD3 agonist: -9.6; ClpP mod: 4.9%; D3 antag: 0.0

What do the screens show for `O=C(c1ccc(Cl)c(S(=O)(=O)N2CCCC2)c1)N1CCCCC1`?
TDP1 cell CPT: -17.7%; DT40 TDP1 no CPT: inconclusive; IL1B secr inh: 4.8; DRD3 agonist: -2.2; ClpP mod: -2.2%; D3 antag: inconclusive

Results for COC(=O)NNC(=O)Cc1cccc2ccccc12 ?
TDP1 cell CPT: 10.5%; DT40 TDP1 no CPT: 2.3%; IL1B secr inh: 10.2; DRD3 agonist: -4.3; ClpP mod: 0.6%; D3 antag: -5.0

What do the screens show for `Cc1ccc(NC(=O)c2nc(S(=O)(=O)Cc3ccccc3C)ncc2Cl)cc1C`?
TDP1 cell CPT: 1.46µM*; DT40 TDP1 no CPT: 1.64µM*; IL1B secr inh: -100.2*; DRD3 agonist: -31.8; D3 antag: -73.7*

What do the screens show for `Cc1cc(C(=O)Nc2sc(C)c(-c3ccc(F)cc3)c2C(N)=O)no1`?
TDP1 cell CPT: -15.5%; DT40 TDP1 no CPT: -13.9%; IL1B secr inh: 0.0; DRD3 agonist: -12.0; ClpP mod: 12.6µM*; D3 antag: -24.1

What do the screens show for `COc1ccc(-c2[nH]ncc2/C=C(/C#N)C(=O)NC2CCCCCC2)cc1`?
TDP1 cell CPT: inconclusive; DT40 TDP1 no CPT: 18.4µM*; IL1B secr inh: -88.2*; DRD3 agonist: -11.1; ClpP mod: -1.1%; D3 antag: -5.9

How did O=C(C1CCC1)N1CCc2cc(S(=O)(=O)N3CCN(c4ccccn4)CC3)ccc21 do in these assays?
TDP1 cell CPT: inconclusive; DT40 TDP1 no CPT: inconclusive; IL1B secr inh: -3.1; DRD3 agonist: 1.1; ClpP mod: -17.1%; D3 antag: inconclusive

How did CCOCCOC(=O)c1ccc2c(c1)N(Cc1ccccc1C#N)C(=O)c1ccccc1S2(=O)=O do in these assays?
TDP1 cell CPT: inconclusive; DT40 TDP1 no CPT: inconclusive; DRD3 agonist: -9.5; ClpP mod: -2.9%

Results for CCOC(=O)C(Cc1ccccc1)c1ccnc2nc(N)nn12 (centres undefined) ?
TDP1 cell CPT: -12.9%; DT40 TDP1 no CPT: 2.9%; IL1B secr inh: 39.9; DRD3 agonist: 1.1; ClpP mod: 3.7%; D3 antag: 1.7

What do the screens show for `CN(C(=O)CSc1cn(CC(=O)N2CCOCC2)c2ccccc12)c1ccccc1`?
TDP1 cell CPT: inconclusive; DT40 TDP1 no CPT: inconclusive; IL1B secr inh: -5.1; DRD3 agonist: 4.0; ClpP mod: -0.5%; D3 antag: -10.0

How did COc1ccc(-c2ccc3[nH]c4c(c3c2)CCN2C[C@@H]([C@H](C)O)[C@@H](N(C)C(=O)Nc3cc(Cl)cc(Cl)c3)C[C@@H]42)cc1 do in these assays?
TDP1 cell CPT: 9.2µM*; DT40 TDP1 no CPT: 4.61µM*; IL1B secr inh: 0.0; DRD3 agonist: -8.7; ClpP mod: -8.6%; D3 antag: -17.6

Results for CCSC1=C(C#N)C(c2ccccc2Cl)C(C(=O)c2cccs2)C(O)(C(F)(F)F)N1 (centres undefined) ?
TDP1 cell CPT: inconclusive; DT40 TDP1 no CPT: inconclusive; IL1B secr inh: 3.2; DRD3 agonist: 0.1; ClpP mod: 0.2%; D3 antag: inconclusive

What do the screens show for `Cc1ccccc1-n1c(SCC(=O)c2c(N)n(C3CC3)c(=O)[nH]c2=O)nnc1N1CCOCC1`?
TDP1 cell CPT: 12.7%; DT40 TDP1 no CPT: -19.6%; IL1B secr inh: -4.3; DRD3 agonist: 1.4; ClpP mod: -4.0%; D3 antag: -5.0

How did O=C(CSc1n[nH]c(-c2ccncc2)n1)c1cccc([N+](=O)[O-])c1 do in these assays?
TDP1 cell CPT: -7.4%; DT40 TDP1 no CPT: -25.1%; IL1B secr inh: 20.4; DRD3 agonist: -2.8; D3 antag: -69.1*

Results for O=C(NCCN1CCC(n2c(=O)[nH]c3ccccc32)CC1)c1ccc(Cl)c(Cl)c1 ?
TDP1 cell CPT: inconclusive; DT40 TDP1 no CPT: 18.4µM*; DRD3 agonist: -15.1; ClpP mod: -1.3%; D3 antag: -85.1*

Results for CCCCn1nnc(NC(=S)NC(=O)c2cccs2)n1 ?
TDP1 cell CPT: -21.5%; DT40 TDP1 no CPT: inconclusive; IL1B secr inh: 0.0; DRD3 agonist: -13.1; ClpP mod: 0.8%; D3 antag: inconclusive

Results for Cc1cccc(/C=N/Nc2ccc3ccccc3n2)c1 ?
TDP1 cell CPT: -78.2%; DT40 TDP1 no CPT: 29.1µM*; IL1B secr inh: -75.3*; DRD3 agonist: -2.2; ClpP mod: 4.2%; D3 antag: -9.3

What do the screens show for `COc1cc(-c2nnc(SCCOc3ccc(Cl)cc3)o2)cc(OC)c1OC`?
TDP1 cell CPT: inconclusive; DT40 TDP1 no CPT: 8.2µM*; DRD3 agonist: -8.5; ClpP mod: -8.5%

What do the screens show for `C=CCOc1c(Cl)cc(CNc2ccc(N(C)C)cc2)cc1OC`?
TDP1 cell CPT: 6.51µM*; DT40 TDP1 no CPT: 6.51µM*; IL1B secr inh: 0.0; DRD3 agonist: 2.4; ClpP mod: -2.6%; D3 antag: -21.6

Results for O=C(NCCOc1ccccc1F)C1CCC(=O)N(CC2CCCCC2)C1 (centres undefined) ?
TDP1 cell CPT: -29.0%; DT40 TDP1 no CPT: 3.6%; IL1B secr inh: 0.0; DRD3 agonist: -10.3; ClpP mod: -3.3%; D3 antag: 1.6

Results for CC1(C(=O)NS(=O)(=O)c2ccc(C#N)cc2)CCN1C(=O)C1(c2ccc(Cl)cc2)CCC1 (centres undefined) ?
TDP1 cell CPT: 18.4µM*; DT40 TDP1 no CPT: -29.9%; IL1B secr inh: 26.1; DRD3 agonist: -12.2; ClpP mod: -1.4%; D3 antag: 0.0

Results for COc1ncc2nc(-c3ccc(F)cc3)c(=O)n(Cc3ccc(F)cc3)c2n1 ?
TDP1 cell CPT: 0.7%; DT40 TDP1 no CPT: -6.7%

Results for COc1cc2sc(-c3ccccc3OC)c(-c3ccc(OCCN4CCOCC4)cc3)c2cc1OC ?
TDP1 cell CPT: inconclusive; DT40 TDP1 no CPT: inconclusive; IL1B secr inh: -22.9; DRD3 agonist: -11.8; ClpP mod: inconclusive; D3 antag: 37.4

How did CCc1ccc(/C=C2\SC(=S)N(CCCC(=O)N3CCN(C)CC3)C2=O)cc1 do in these assays?
TDP1 cell CPT: inconclusive; DT40 TDP1 no CPT: inconclusive; IL1B secr inh: -55.3*; DRD3 agonist: -5.3; ClpP mod: 2.8%; D3 antag: 33.3

Screening results as filed in PubChem BioAssay.
